This passage reports Potency results from PubChem BioAssay AID588342 (National Center for Advancing Translational Sciences (NCATS), 2011).

The structures appear in SMILES notation. In all, about 360,000 compounds went through this assay and about 25,000 (6.9%) were called active. Entries that show only a call come without a potency. Not shown: some 9% with an inconclusive outcome. Calls follow the shape of the dose curve; as a rule, active = well fitted inhibition curve with a large enough effect; inconclusive = small, poorly fitted or top-dose-only effect; inactive = flat fitted curve, though single readings scatter. This excerpt belongs to a sample that is enriched for actives.
Potency is read from the fitted curve at half-maximal effect.

The target in this experiment is Luciferin 4-monooxygenase (Photinus pyralis) (UniProt P08659). As to the kind of experiment: qHTS profiling assay for firefly luciferase inhibitor/activator using purifed enzyme and Km concentrations of substrates (counterscreen for miR-21 project). Also: nearly all actives have a fitted effect of over 55% in size. As to conditions: purified FLuc, luminescence inhibition; series mostly up to 57.5 µM. Put shortly: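 Purified P. pyralis luciferase, 10 nM final, with Km-level 10 uM D-luciferin and 10 uM ATP in 50 mM Tris acetate pH 7.5, 10 mM Mg acetate, 0.01% Tween-20, 0.05% BSA; 6-point qHTS titration about 60 µM downward; luminescence read.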
Sequence of Luciferin 4-monooxygenase (Photinus pyralis) (P08659 whole entry, looked up): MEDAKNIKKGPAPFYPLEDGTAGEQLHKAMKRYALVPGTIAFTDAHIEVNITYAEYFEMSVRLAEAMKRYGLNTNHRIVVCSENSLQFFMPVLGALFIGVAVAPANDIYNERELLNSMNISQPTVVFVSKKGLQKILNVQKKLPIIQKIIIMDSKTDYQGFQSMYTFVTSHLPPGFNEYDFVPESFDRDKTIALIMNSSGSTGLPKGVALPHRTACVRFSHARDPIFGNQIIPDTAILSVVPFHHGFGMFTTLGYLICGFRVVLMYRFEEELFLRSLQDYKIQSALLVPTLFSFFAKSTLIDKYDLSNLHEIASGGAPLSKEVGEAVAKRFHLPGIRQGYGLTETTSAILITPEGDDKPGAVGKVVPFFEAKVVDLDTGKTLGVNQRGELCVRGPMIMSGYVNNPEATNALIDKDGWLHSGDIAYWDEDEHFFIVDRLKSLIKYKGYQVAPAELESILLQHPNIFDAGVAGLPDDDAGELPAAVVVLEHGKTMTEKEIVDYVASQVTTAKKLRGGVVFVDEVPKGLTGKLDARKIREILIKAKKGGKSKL
In general terms: Quantitative high-throughput screening tests each substance at several concentrations.
Turning to `COC(=O)C1=C(c2ccccc2)c2ccccc2S(=O)(=O)N1CC(=O)Nc1ccccc1C(F)(F)F`, the Potency entry is “inactive”. Consider `Cc1cccc(C(=O)N2CCc3c([nH]c4ccccc34)C2CC(C)C)n1` (stereo not drawn), for which the Potency is 16.9 µM (active). In the case of `COc1cccc(CNC(=O)c2cc(=O)[nH]c3ccc(S(=O)(=O)N4CCCCC4)cc23)c1`, the Potency entry was “inactive”. With `CCn1nc(C(=O)Nc2ccc(N3CCOCC3)cc2)c2ccccc2c1=O`, the Potency result is “inactive”. Next, `O=C(NCC(c1ccco1)S(=O)(=O)c1cccs1)c1ccc(F)cc1` (stereo not drawn): “inactive”; `COc1cccc(NC(=O)CSC2=Nc3ccccc3C3=NC(CC(=O)NC4CCCCC4)C(=O)N23)c1` (stereo not drawn): “inactive”.

As for `COC(=O)c1ccccc1NS(=O)(=O)c1ccc2[nH]c(=O)[nH]c2c1`, the Potency result is “inactive”. `COc1ccccc1CNC(=O)CCn1c(=O)c2ccccc2n(CC(=O)Nc2ccc(Br)cc2F)c1=O`: the Potency result is “inactive”. In the case of `Clc1ccc(COn2c(-c3ccc(Cl)cc3Cl)nc3ncccc32)cc1`, the Potency result was “inactive”.

As for `C/C(CC(=O)Nc1ccc(N(C)C)cc1)=N\NC(=O)c1ccccc1F`, the Potency result was “inactive”. Turning to `Oc1ccc(N=Cc2c(O)ccc3ccccc23)cc1`, the Potency is 16.9 µM (active). Next, `C(=N\Nc1ccc2ccccc2n1)/c1ccc2c(c1)OCO2`: 0.19 µM (active); `COc1ccc(Oc2cn[nH]c2-c2ccc(OC)cc2O)cc1`: “inactive”. Turning to `Cc1cccc(C(=O)Nc2ccc(-c3nc4ccccc4s3)c(C)c2)c1`, the Potency was 2.69 µM (active). As to `CCOC(=O)c1ccc(NC(=O)CCS(=O)(=O)c2ccc(C)cc2)cc1`, the Potency result is “inactive”. Take `Cc1cccc(S(=O)(=O)CC(=O)Nc2nc(-c3ccccc3)cs2)c1`: the Potency entry is “inactive”.

For `O=C(c1cnn(-c2ccc(Cl)cc2)c1)c1ccccc1O`, the Potency is 2.13 µM (active).

In the case of `COc1ccccc1-c1cc(C(F)(F)F)nc(S(=O)(=O)CCCC(=O)Nc2ccc(F)cc2F)n1`, the Potency result is “inactive”. The result for `CCN(CC)S(=O)(=O)c1ccc(-c2cn3ccc(C)cc3n2)cc1` reads 2.39 µM (active); that for `COc1ccccc1-c1cnn2c(N3CCOCC3)cc(C)nc12`, 6.01 µM (active). Consider `O=C(Nc1ccncc1)c1ccccc1[N+](=O)[O-]`, for which the Potency entry was “inactive”.

As for `CSc1ccccc1C(=O)NCc1ccccc1`, the Potency result was “inactive”. As for `Cn1nc(C(C)(C)C)c(NC(=O)c2sccc2Cl)c1C(C)(C)C`, the Potency entry is “inactive”. Turning to `COc1cccc(N2C(=O)C3CCCN3C2c2ccc(F)cc2)c1` (stereo not drawn), the Potency result is “inactive”. In the case of `O=C(COc1cc(Cl)c(Cl)cc1Cl)NCCc1ccccn1`, the Potency entry was “inactive”.

Consider `CCCCN(C(=O)c1nn(C)c(=O)c2ccccc12)c1c(N)n(CCC)c(=O)[nH]c1=O`, for which the Potency result is “inactive”.

Turning to `COc1ccc(-c2c(C)c3ccc(O)c(CN4CCN(C)CC4)c3oc2=O)cc1OC`, the Potency result is “inactive”. Next, `Cc1ccc(/C=N/NC(=O)C2=NNC(c3ccccc3)(c3ccccc3)C2)c(O)c1`: “inactive”; `Cc1ccccc1CN(c1ccc(C(=O)NCC2CCCO2)cc1)S(C)(=O)=O` (stereo not drawn): “inactive”; `CCOc1ccc2nc(C(=O)N3CCCC(C)C3)sc2c1` (stereo not drawn): 1.69 µM (active). As to `COc1ccc(C(=O)CSc2nnnn2C)c(OC)c1`, the Potency result was “inactive”. On to `CCCN1CCN(CCCNC(=O)Cn2nc(CC)n3c(cc4occc43)c2=O)CC1`, for which the Potency entry is “inactive”. As for `COC(=O)c1ccccc1NC(=O)Cn1c(=O)cc(C)c2c(C)nn(-c3cccc(Cl)c3C)c21`, the Potency result was “inactive”. For the compound `O=C(O)c1ccc2c(c1)N(Cc1ccc(F)cc1)C(=O)c1ccccc1S2=O` (stereo not drawn), the Potency result was “inactive”.

As for `Cc1nnc(NC(=O)c2ccc3nccnc3c2)s1`, the Potency is 15.1 µM (active).

`O=C1C2N=NN(CC(=O)N3N=C(c4cccc5ccccc45)CC3c3ccccc3)C2C(=O)N1c1ccccc1` (stereo not drawn): the Potency entry was “inactive”.

In the case of `CC(C)(C)C1C/C(=C/c2ccco2)C(=O)/C(=C/c2ccco2)C1` (stereo not drawn), the Potency entry is “inactive”. As for `CCCC(=O)Nc1cccc(NC(=S)NC(=O)C(C)Oc2ccc(Cl)cc2Cl)c1` (stereo not drawn), the Potency result was “inactive”. In the case of `CC(=O)Nc1ccc(Oc2ccc3c(c2)C(=O)NC3=O)cc1`, the Potency result was “inactive”. Next, `Cc1nnc(N2CCCC(C(=O)NCCN(C)C)C2)c2nn(-c3ccccc3)c(C)c12` (stereo not drawn): “inactive”; `Cc1nc(C)c2c(c1C(F)(F)F)-c1ccccc1C2(F)F`: “inactive”; `CN(c1cccc(NC(=O)Nc2ccc(Cl)cc2)c1)S(C)(=O)=O`: 2.39 µM (active). With `CC(C)n1ncc2c(C(=O)NCc3ccccc3CN(C)C)cc(C3CC3)nc21`, the Potency result is “inactive”. In the case of `COc1cc(NC(=O)Cn2nc(-c3ccc(C)c(C)c3)ccc2=O)cc(OC)c1`, the Potency entry was “inactive”.

Turning to `Cc1cccc(NC(=O)c2cccc(S(=O)(=O)N3CCCC3)c2)n1`, the Potency result is “inactive”. For the compound `CCCCCCn1cc(C(=O)O)c(=O)c2cc(F)c(N3CCCCC3)cc21`, the Potency result was “inactive”. Next, `CC(=O)Nc1cccc(-c2csc(Nc3cccc(C)n3)n2)c1`: 2.39 µM (active); `O=C(CCNS(=O)(=O)c1ccccc1)NCCCc1ccccc1`: “inactive”; `O=c1c2cccnc2n(Cc2cccc(F)c2)c(=O)n1Cc1ccccc1Cl`: “inactive”. With `Cc1cc(C)cc(OCC(=O)NNC(=O)c2cc3ccccc3oc2=O)c1`, the Potency entry was “inactive”. Take `Brc1ccc(-c2csc(N/N=C/c3ccc4c(c3)OCO4)n2)cc1`: the Potency entry is “inactive”. Consider `COc1cccc(-c2cc(C(=O)Nc3ccc(C)cc3)[nH]n2)c1`, for which the Potency result was “inactive”. Regarding `CC(=O)n1c(C=Nc2ccccc2)c(O)c2ccccc21`, the Potency is 16.9 µM (active).

For `C#C[C@]1(O)CC[C@H]2[C@@H]3CCC4=CC(=O)CC[C@@H]4[C@H]3CC[C@@]21CC`, the Potency entry was “inactive”. For `Cc1ccc(C)c(NC(=O)CCC(=O)NNC(=O)c2cccs2)c1`, the Potency entry is “inactive”. Take `COc1ccc(-c2nc3c4ccccc4n(CC(=O)Nc4ccc(C(C)=O)cc4)c(=O)n3n2)cc1`: the Potency result was “inactive”. In the case of `Fc1ccc2[nH]c3c(N4CCN(Cc5ccc6c(c5)OCO6)CC4)ncnc3c2c1`, the Potency result was “inactive”. For the compound `COc1ccc(C(=O)OC(C)C(=O)NC2CCCC2)cc1S(=O)(=O)N1CCOCC1` (stereo not drawn), the Potency entry was “inactive”.

As for `Cc1ccc(C(=O)OCC(=O)NCc2ccc3c(c2)OCO3)s1`, the Potency entry was “inactive”.

As for `CNC(=S)NNC(=O)c1ccc(N(C)C)cc1`, the Potency result is “inactive”. Next, `CCOc1ccccc1NC(=O)CN1CCCN(Cc2cccc(Cl)c2)S1(=O)=O`: “inactive”; `CCCCc1ccc(NC(=S)N2CCCC(CO)C2)cc1` (stereo not drawn): 2.69 µM (active); `O=C(c1cc(-c2ccc(O)cc2)on1)N1CCOCC1`: 9.53 µM (active). As for `CCCc1cc(=S)n2c([nH]c3ccccc32)c1C#N`, the Potency was 19 µM (active). Next, `COc1ccc(NC(=O)c2ccc3nc(C(C)C)oc3c2)cc1OC`: “inactive”.

Regarding `CCCCN(C)S(=O)(=O)c1ccc(C(=O)Nc2sc3c(c2C(N)=O)CC(C)(C)NC3(C)C)cc1`, the Potency result is “inactive”. As to `COc1ccc(C2Sc3ccccc3NC3=C2C(=O)c2ccccc23)c(OC)c1OC` (stereo not drawn), the Potency result was “inactive”.

For `Cc1cccc(NC(=O)Cn2c(=O)n(CCC(C)C)c(=O)c3cccnc32)c1`, the Potency entry was “inactive”. On to `COC(=O)c1ccc(C)c(NC(=O)C2CC(=O)N(C3CCCC(C)C3C)C2)c1` (stereo not drawn), for which the Potency result is “inactive”. On to `Cc1ccc(S(=O)(=O)c2nc(-c3ccco3)oc2SCC(=O)Nc2ccc(F)cc2)cc1`, for which the Potency result was “inactive”. With `CCOC(=O)c1c(NC(=O)c2ccc(N3CCOCC3)c([N+](=O)[O-])c2)sc(C)c1C`, the Potency result is “inactive”.

For the compound `CC(=O)Nc1cc(C(=O)NCc2ccc(F)cc2Cl)ccc1Sc1ccc(Cl)cc1`, the Potency entry was “inactive”. In the case of `O=C1c2ccccc2C(=O)N1CCC#Cc1ccc2cc(C3(O)CCCCC3)oc(=O)c2c1`, the Potency entry was “inactive”. On to `CCc1nnc(SCc2nc(-c3cccc(C)c3)oc2C)c2cc3sc(C)cc3n12`, for which the Potency entry was “inactive”.

Regarding `CN(c1ccccc1)S(=O)(=O)c1cc(C(=O)Nc2nc3ccccc3[nH]2)ccc1Cl`, the Potency result is “inactive”. `CCOC(=O)c1c(C)[nH]c(C)c1S(=O)(=O)N1CCC(C(=O)Nc2ccc(C)c(Cl)c2)CC1`: the Potency entry is “inactive”. The result for `Cc1ccc(CNC(=O)c2cccc3c2C(=O)c2ccc(N4CCC(C)CC4)cc2S3(=O)=O)cc1` reads “inactive”; that for `Cc1nc2ccc(C(=O)N3CCSCC3)cc2s1`, “inactive”. Regarding `CCOc1ccc(C(=O)CCN2CCOCC2)cc1`, the Potency result is “inactive”.

With `COc1ccc(-n2c(C)nc3c(cnn3-c3ccc(F)cc3)c2=O)cc1`, the Potency result was “inactive”. The result for `O=S(=O)(c1ccccc1)c1nc(-c2ccc(Cl)cc2Cl)oc1N1CCCCC1` reads “inactive”. For `O=S(=O)(Nc1ccc(-n2cnnn2)cc1)c1ccc(Cl)cc1`, the Potency entry is “inactive”. The result for `O=C(CNC(=O)c1ccc(Br)o1)Nc1ccccc1` reads “inactive”; that for `CN(C(=O)CSc1nnc(-c2ccc(C(C)(C)C)cc2)n1C)C1CCS(=O)(=O)C1` (stereo not drawn), 15.1 µM (active); that for `Cc1cc(NC(=O)CSc2ncc(C(=O)Nc3ccc(Cl)cc3)c(=O)n2C)no1`, “inactive”. Turning to `CCn1c(SCC(=O)N/N=C/C=C/c2ccccc2[N+](=O)[O-])nnc1-c1ccccc1`, the Potency entry was “inactive”.

In the case of `CCOc1ccc(NC(=O)CCC(=O)N2CC(C)Oc3ccc(C)cc32)cc1` (stereo not drawn), the Potency entry was “inactive”. With `Cc1ccccc1NC(=O)Cn1c(=O)n(Cc2ccco2)c(=O)c2ccc(C(=O)NC3CCCC3)cc21`, the Potency result is “inactive”. For `Cc1ccn2c(=O)c(NC(=O)c3cccc4ccccc34)c(C)nc2c1`, the Potency result was “inactive”. On to `CC1(C(=O)N/N=C/c2cc3c(cc2Br)OCO3)CC1(Br)Br` (stereo not drawn), for which the Potency entry was “inactive”. `COc1cc(/C=C(\C#N)c2nc3ccccc3[nH]2)ccc1O`: the Potency was 4.78 µM (active). Regarding `CCCNC(=O)Nc1ccccc1C(=O)Nc1ccc(OC)cc1`, the Potency entry is “inactive”. Next, `Cc1ccc(CNC(=O)CCc2c(C)nc3nc(CNC(=O)OC(C)(C)C)nn3c2C)cc1`: “inactive”.

Turning to `Cc1cccc(CSc2nnc(C)c(=O)n2N)c1`, the Potency result was “inactive”. `CC(OC(=O)c1ccccc1NCCO)C(=O)Nc1ccnn1C(C)C` (stereo not drawn): the Potency result is “inactive”.

On to `CCOc1ccc(C2C(C(=O)Nc3ccc(Cl)cc3)=C(C)Nc3nc(C(F)(F)F)nn32)cc1` (stereo not drawn), for which the Potency result is “inactive”.

For the compound `COc1ccccc1C(=O)NCCn1cc(SCc2ccccc2Cl)c2ccccc21`, the Potency entry is “inactive”. Regarding `Cc1ccc(-n2ncc3c(=O)[nH]cnc32)c(C)c1`, the Potency result is “inactive”. For the compound `CC(C)(C)OC(=O)N/N=C/c1ccc(C(=O)O)cc1`, the Potency was 19 µM (active).

As for `O=C1NC(Nc2nc3ccccc3s2)(C(F)(F)F)C(=O)N1C1CCCCC1` (stereo not drawn), the Potency result was “inactive”. Take `CSCCC(NC(=O)c1ccco1)C(=O)Nc1cc(C)ccn1` (stereo not drawn): the Potency is 15.1 µM (active). Turning to `CCC(=O)Nc1cccc(-c2nc3cc(C)ccc3o2)c1`, the Potency was 2.69 µM (active). `CC(=O)Nc1ccc(S(=O)(=O)N2CCN(c3ccc([N+](=O)[O-])c(NCCN4CCOCC4)c3)CC2)cc1`: the Potency result is “inactive”.
